In one experiment the test system is AAK1. To be noted: concentration: 1 μM, replicates: in singlicate; n = 1.
Another experiment deals with ABL1-nonphosphorylated. To be noted: concentration: 1 μM, replicates: in singlicate, n = 1.
For a further experiment, the system named is ABL1-phosphorylated. To be noted: concentration: 1 μM, replicates: in singlicate, n = 1.
The next experiment has as its system ABL2. To be noted: concentration: 1 μM, replicates: in singlicate, n = 1.
In a further experiment the test system is ACVR1B. To be noted: concentration: 1 μM, replicates: in singlicate, n = 1.
A further experiment has as its system ACVR1. To be noted: concentration: 1 μM, replicates: in singlicate, n = 1.
The next experiment relates to ACVR2A. To be noted: concentration: 1 μM, replicates: in singlicate, n = 1.
The next experiment relates to ACVR2B. To be noted: concentration: 1 μM, replicates: in singlicate, n = 1.
The next experiment relates to ACVRL1. To be noted: concentration: 1 μM, replicates: in singlicate, n = 1.
The test system of the next experiment is T1, ADCK3.
T1 construct: gene CABC1
To be noted: concentration: 1 μM, replicates: in singlicate, n = 1.

A further experiment has as its system ADCK4. To be noted: concentration: 1 μM, replicates: in singlicate, n = 1.
The test system of another experiment is AKT1. To be noted: concentration: 1 μM, replicates: in singlicate, n = 1.
A further experiment deals with AKT2. To be noted: concentration: 1 μM, replicates: in singlicate, n = 1.
In another experiment the test system is AKT3. To be noted: concentration: 1 μM, replicates: in singlicate, n = 1.
The subject of the next experiment is ALK. To be noted: concentration: 1 μM, replicates: in singlicate, n = 1.
The test system of a further experiment is T2, AMPK-alpha1.
T2 construct: gene PRKAA1
To be noted: concentration: 1 μM, replicates: in singlicate; n = 1.

The structures appear in SMILES notation. Values joined by “and” are separate entries in the source; they are usually repeats but may differ in a detail not shown here. Equal values may be shown once. Read-outs that look alike come from different tables or passages of the source.
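Also: KINOMEscan kinase panel screen.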

Regarding `CCn1cnc2c(N)ncnc21` [GW345098], the “%Inh” value worked out at 0% in the experiment with AAK1; 33% with ABL1-nonphosphorylated; 35% in the experiment on ABL1-phosphorylated; 12% in the experiment on ABL2; 0% with ACVR1B; 7% in the experiment on ACVR1. The “%Inh” value worked out at 0% in the experiment with ACVR2A; 0% in the experiment with ACVR2B; 8% with ACVRL1; 19% with ADCK3; 0% with ADCK4; 0% in the experiment with AKT1. The “%Inh” value in the experiment with AKT2 was found to be 0%; with AKT3, 0%; in the experiment with ALK, 0%; with AMPK-alpha1, 29%.
Turning to `CC(=O)Nc1ccc(COc2ccc(Nc3ccnc4cc(-c5ccccn5)ccc34)cc2)cc1.Cl` [GW440148], the “%Inh” value in the experiment with AAK1 came to 13%; with ABL1-nonphosphorylated, 35%; with ABL1-phosphorylated it was 19%; in the experiment on ABL2, 11%; with ACVR1B it was 0%; with ACVR1, 0%. In addition, the “%Inh” value amounted to 0% with ACVR2A; 59% in the experiment with ACVR2B; 3% in the experiment with ACVRL1; 18% in the experiment with ADCK3; 26% in the experiment on ADCK4; 0% with AKT1. The “%Inh” value in the experiment with AKT2 came to 15%; in the experiment on AKT3, 0%; with ALK it was 6%; in the experiment on AMPK-alpha1, 0%.
For `Fc1ccc(-c2nn3c(OCC(F)(F)F)cccc3c2-c2ccncc2)cc1` [GW514784], the “%Inh” value in the experiment with AAK1 is listed as 0%; in the experiment with ABL1-nonphosphorylated it was 0%; in the experiment on ABL1-phosphorylated, 0%; in the experiment on ABL2, 5%; in the experiment with ACVR1B, 61%; with ACVR1 it was 13%. Moreover, the “%Inh” value in the experiment with ACVR2A is listed as 0%; with ACVR2B, 0%; in the experiment with ACVRL1, 0%; in the experiment on ADCK3, 18%; in the experiment with ADCK4, 46%; in the experiment on AKT1, 0%. Moreover, the “%Inh” value in the experiment on AKT2, with AKT3, in the experiment with ALK and with AMPK-alpha1 was 0% each time.
As to `COc1cc2c(cc1OCCN1CCN(C)CC1)ncc1c3ccc(C#N)cc3[nH]c21`, the “%Inh” value with AAK1 was determined as 96.2%; in the experiment on ABL1-nonphosphorylated, 82%; in the experiment with ABL1-phosphorylated, 69%; in the experiment on ABL2, 6%; with ACVR1B it was 0%; in the experiment with ACVR1, 0%. Further, the “%Inh” value is 10% with ACVR2A; 0% in the experiment with ACVR2B; 0% in the experiment on ACVRL1; 0% in the experiment with ADCK3; 3% in the experiment with ADCK4; 0% in the experiment with AKT1. In addition, the “%Inh” value in the experiment on AKT2 is on record as 18%; with AKT3 it was 0%; with ALK it was 0%; in the experiment with AMPK-alpha1 it was 10%.
As to `CN(C(=O)c1ccc(-c2cc(-c3c[nH]nc3-c3ccccn3)ccn2)cc1)C1CCOCC1` [GW810083], the “%Inh” value in the experiment with AAK1 is 0%; in the experiment with ABL1-nonphosphorylated, 57%; in the experiment with ABL1-phosphorylated it was 0%; in the experiment on ABL2 it was 0%; in the experiment on ACVR1B, 52%; in the experiment with ACVR1 it was 0%. The “%Inh” value came to 0% with ACVR2A; 2% with ACVR2B; 0% with ACVRL1; 1% in the experiment on ADCK3; 24% in the experiment with ADCK4; 0% with AKT1. Further, the “%Inh” value with AKT2 was 0%; with AKT3 it was 0%; in the experiment with ALK, 17%; in the experiment on AMPK-alpha1 it was 0%.
In the case of `Nc1nccc(-c2c(-c3ccc(F)cc3)ncn2C2CCN(CC(F)(F)F)CC2)n1` [SB-236560], the “%Inh” value worked out at 5% with AAK1; 46% in the experiment on ABL1-nonphosphorylated; 0% with ABL1-phosphorylated; 0% in the experiment with ABL2; 0% in the experiment with ACVR1B; 19% in the experiment with ACVR1. The “%Inh” value with ACVR2A is 0%; in the experiment with ACVR2B it was 0%; in the experiment on ACVRL1, 0%; with ADCK3, 0%; in the experiment with ADCK4, 47%; in the experiment on AKT1 it was 0%. Besides, the “%Inh” value was 0% in the experiment with AKT2, 0% in the experiment on AKT3, 29% with ALK and 0% in the experiment on AMPK-alpha1.
As to `C[C@@H](Oc1cc(-n2cnc3ccc(NC(=O)NC(C)(C)C)cc32)sc1C(N)=O)c1ccccc1Cl` [GSK346294], the “%Inh” value in the experiment with AAK1 was determined as 15%; with ABL1-nonphosphorylated, 0%; in the experiment on ABL1-phosphorylated, 0%; with ABL2, 9%; in the experiment on ACVR1B, 0%; in the experiment with ACVR1 it was 0%. Also, the “%Inh” value in the experiment with ACVR2A is recorded as 0%; with ACVR2B, 17%; in the experiment on ACVRL1, 1%; in the experiment with ADCK3, 37%; with ADCK4, 31%; in the experiment with AKT1 it was 0%. In addition, the “%Inh” value in the experiment with AKT2 is 3%; in the experiment on AKT3, 0%; in the experiment on ALK, 0%; in the experiment on AMPK-alpha1 it was 6%.
For the compound `CC(C)(CN)c1nc(-c2ccc(Cl)c(O)c2)c(-c2ccncc2)[nH]1.O=C(O)C(F)(F)F` [SB-477794], the “%Inh” value was 0% in the experiment with AAK1; 96.1% and 94.7% in the experiment on ABL1-nonphosphorylated (1 µM); 99.4% and 98.9% in the experiment on ABL1-phosphorylated (1 µM); 92.4% and 89% in the experiment with ABL2 (1 µM); 87% and 91.7% in the experiment with ACVR1B (1 µM); 96.5% and 93.4% in the experiment with ACVR1 (1 µM). In addition, the “%Inh” value was 1% and 25% in the experiment on ACVR2A (1 µM); 91.9% and 91% in the experiment on ACVR2B (1 µM); 61% and 67% with ACVRL1 (1 µM); 7% and 17% in the experiment with ADCK3 (1 µM); 54% and 35% in the experiment on ADCK4 (1 µM); 5% and 25% in the experiment on AKT1 (1 µM). Besides, the “%Inh” value in the experiment on AKT2 (1 µM) is 21% and 8%; with AKT3 (1 µM), 34% and 100%; in the experiment with ALK (1 µM) it was 34% and 16%; with AMPK-alpha1 it was 0%.
Regarding `Nc1nc(-c2ccc3c(N)n[nH]c3c2)cc(N2CCCC2)n1` [GSK2227430], the “%Inh” value in the experiment with AAK1 is 17%; with ABL1-nonphosphorylated, 0%; in the experiment on ABL1-phosphorylated it was 0%; in the experiment with ABL2, 0%; in the experiment on ACVR1B, 0%; in the experiment with ACVR1, 0%. Moreover, the “%Inh” value in the experiment on ACVR2A amounted to 0%; in the experiment with ACVR2B, 0%; with ACVRL1 it was 0%; in the experiment on ADCK3 it was 0%; in the experiment with ADCK4, 2%; in the experiment on AKT1 it was 0%. The “%Inh” value worked out at 3% in the experiment with AKT2, 0% in the experiment with AKT3, 4% with ALK and 0% in the experiment on AMPK-alpha1.
On to `O=C(c1ccc(-c2cc(-c3c[nH]nc3-c3ccccn3)ccn2)cc1)N1CCOCC1` [GW812171], for which the “%Inh” value is given as 0% in the experiment on AAK1; 36% with ABL1-nonphosphorylated; 29% in the experiment with ABL1-phosphorylated; 2% in the experiment on ABL2; 76% with ACVR1B; 0% in the experiment on ACVR1. The “%Inh” value with ACVR2A is 0%; in the experiment on ACVR2B it was 0%; in the experiment with ACVRL1 it was 0%; with ADCK3 it was 0%; in the experiment on ADCK4, 0%; in the experiment on AKT1, 5%. Besides, the “%Inh” value with AKT2 came out at 0%; with AKT3 it was 0%; in the experiment with ALK, 5%; with AMPK-alpha1, 19%.
As to `COc1cc2c(cc1OC[C@@H](O)CO)ncc1c3ccc(C#N)cc3[nH]c21`, the “%Inh” value is 78% in the experiment with AAK1; 49% in the experiment with ABL1-nonphosphorylated; 21% with ABL1-phosphorylated; 0% in the experiment on ABL2; 0% with ACVR1B; 0% in the experiment with ACVR1. For the same compound, the “%Inh” value in the experiment on ACVR2A turned out to be 0%; with ACVR2B, 1%; in the experiment on ACVRL1 it was 0%; in the experiment on ADCK3 it was 0%; in the experiment with ADCK4, 0%; with AKT1 it was 0%. Also, the “%Inh” value in the experiment with AKT2 was found to be 0%; in the experiment on AKT3, 0%; with ALK, 15%; in the experiment on AMPK-alpha1 it was 0%.
Turning to `Cn1cc(-c2ccc3c(c2)CCN3C(=O)Cc2ccccc2Cl)c2c(N)ncnc21` [GSK2608885], the “%Inh” value in the experiment with AAK1 came out at 25%; with ABL1-nonphosphorylated, 95.9%; in the experiment with ABL1-phosphorylated it was 23%; in the experiment on ABL2, 85%; in the experiment on ACVR1B, 0%; with ACVR1 it was 0%. Also, the “%Inh” value in the experiment with ACVR2A is 0%; in the experiment with ACVR2B it was 13%; in the experiment with ACVRL1, 3%; with ADCK3, 1%; in the experiment on ADCK4 it was 88%; in the experiment on AKT1, 0%. Also, the “%Inh” value in the experiment on AKT2 was found to be 0%; with AKT3, 0%; with ALK, 0%; with AMPK-alpha1, 2%.
Consider `COc1ccc(Nc2ncc(C#N)c(Nc3ccccc3C(N)=O)n2)cc1N1CCN(C)CC1.Cl` [GSK1558669], for which the “%Inh” value in the experiment with AAK1 is recorded as 97.2%; in the experiment on ABL1-nonphosphorylated it was 100%; in the experiment with ABL1-phosphorylated it was 100%; in the experiment on ABL2, 99.2%; in the experiment on ACVR1B, 33%; in the experiment on ACVR1, 33%. Also, the “%Inh” value in the experiment with ACVR2A stood at 0%; in the experiment on ACVR2B it was 0%; in the experiment on ACVRL1, 0%; in the experiment with ADCK3 it was 0%; with ADCK4 it was 52%; in the experiment with AKT1, 8%. For the same compound, the “%Inh” value was determined as 63% with AKT2, 0% in the experiment on AKT3, 95.7% in the experiment with ALK and 97.3% with AMPK-alpha1.

The values above are taken from publication PMC5540273 (PLoS ONE, 2017).
